Lassa entry inh = blocks Lassa virus binding to or entry into cells; Potency, µM (doses to about 37.9 µM), usual class: inhibitors; hit rate 1.2% among 300,000; Lassa virus pseudotype entry inhibition, cell reporter; calls by dose curve; tested in HEK293 cells; also: nearly all actives have a fitted effect of over 50% in size
HCMV antiviral = inhibitors of human cytomegalovirus; hit rate 4.5% among 410,000; activity change, negative = inhibition, % at 57.5 µM; AID 1259415; HFF cells, HCMV-luciferase reporter, 72 h; active compounds read low; in the data active = activity change below about -60%; inconclusive = no clear call, values can overlap the other calls; inactive = above about -39%
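Two-dose cell screen: HFF monolayers treated with compounds and infected with luciferase-expressing HCMV at 1 PFU/cell, 72 h at 37C, then lysed for luciferase measurement.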
Marburg entry inh = inhibitors of Marburg virus binding or cell entry. Potency, µM (doses to about 37.8 µM), actives largely listed as inhibitors. Marburg virus pseudotyped entry inhibition, cell reporter. hit rate 1.8% among 300,000. AID 540276; calls by dose curve; tested in HEK293 cells
HCV inh = blocks hepatitis C virus | hit rate 3.4% among 340,000 | Potency, µM (top dose mostly 41.8 µM), most hits filed as inhibitors | Huh7.5.1 HCVcc-Cre infection, luciferase reporter, 44 h; active = well fitted inhibition curve with a large enough effect; inconclusive = small, poorly fitted or top-dose-only effect, or another doubt; inactive = no such curve, though single readings can be large or run the other way
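Infectious HCVcc-Cre (~0.5 moi) was added to cells just after compound, with cells seeded 4 h earlier at 1,000 per well. Luciferase activity after 44 h culture reported infection; substrate was incubated 15 min at room temperature before reading.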
SARS PLpro yeast = SARS-CoV PLP inhibition in yeast; S. cerevisiae expressing SARS-CoV PLpro, growth rescue; Potency, µM (titrated, usually from 32.9 µM), usual class: activators; hit rate 0.19% among 330,000; AID 485353; calls by dose curve; also: nearly all actives have a fitted effect of over 55% in size
FMDV antiviral = blocks foot and mouth disease virus; FMDV antiviral cell-based qHTS; Potency, µM (highest dose often 57.9 µM), usual class: inhibitors; hit rate 1.2% among 410,000; calls by dose curve; tested in HEK293T cells; also: read-out not given here; nearly all actives have a fitted effect of over 45% in size
Large screens that a line does not name were inactive. The list is not random: actives were taken first. Their share in the collection is about 8%.

Cn1c(N2CCN(c3ccccn3)CC2)nc2c1c(=O)n(Cc1ccc(Cl)cc1)c(=O)n2C	HCMV antiviral -84, FMDV antiviral 20µM
Cc1cc(C(=O)CSc2ncn[nH]2)c(C)n1-c1cccc(S(=O)(=O)N2CCOCC2)c1	Marburg entry inh inconclusive, HCV inh inconclusive, FMDV antiviral 28µM
CC(C)(C)c1ccc(C(=O)Nc2ccc([N+](=O)[O-])cn2)cc1	Lassa entry inh inconclusive
CC(=O)NC(c1ccc(C)cc1)c1cc([N+](=O)[O-])c2cccnc2c1O (stereo not given)	Lassa entry inh inconclusive, HCMV antiviral -98.9, Marburg entry inh inconclusive, HCV inh inconclusive
Clc1ccc(-n2ncc3c(N4CCCCCC4)ncnc32)cc1	HCMV antiviral -79.4, FMDV antiviral inconclusive (no result: Lassa entry inh, Marburg entry inh)
CC(C)CO/N=C1\C[C@@H](O)[C@@H](O)[C@@H]2[C@@H]3C(=O)N(Cc4ccccc4)C(=O)[C@@H]3CC[C@H]12	none (no result: Lassa entry inh, HCMV antiviral, HCV inh, SARS PLpro yeast, FMDV antiviral)
Cc1ccc(C2C=C(c3ccccc3)Nc3nc(N4C(=O)CCC4=O)nn32)cc1 (stereo not given)	HCMV antiviral -62
Cc1cc(C)cc(N2CC(O)=C(c3nc4ccccc4c(=O)[nH]3)C2=N)c1	Marburg entry inh inconclusive, HCV inh 22µM
c1ccc(CCn2nnnc2C(c2cccnc2)N2CCN(c3nc4ccccc4s3)CC2)cc1 (stereo not given)	Lassa entry inh inconclusive, HCMV antiviral inconclusive, Marburg entry inh inconclusive, HCV inh 25µM (no result: FMDV antiviral)
O=C(C[C@H]1CC[C@H]2[C@@H](COC[C@@H](O)CN2C(=O)c2cnccn2)O1)NCc1ccc(Oc2ccccc2)cc1	HCMV antiviral -68 (no result: Lassa entry inh, Marburg entry inh, HCV inh, SARS PLpro yeast)
Cc1ccccc1-c1noc(CSc2nc(-c3ccc(F)cc3)cc(=O)[nH]2)n1	none (no result: Marburg entry inh, HCV inh, SARS PLpro yeast)
CCOC(=O)C1CCN(C(=O)COc2ccc(N(C)S(=O)(=O)c3ccc(C)cc3)cc2)CC1	HCMV antiviral -102.4
CC(Cc1ccccc1)NC(=O)CC(c1ccccc1)c1ccccc1O (stereo not given)	Lassa entry inh 5.6µM, Marburg entry inh inconclusive, HCV inh inconclusive
O=C(NCCCn1ccnc1)c1cc2nc(-c3ccc(Br)cc3)cc(C(F)(F)F)n2n1	Lassa entry inh inconclusive, Marburg entry inh inconclusive, HCV inh 7.1µM
COc1ccc(CNc2ncnc3cc(OC)c(OC)cc23)cc1	Marburg entry inh inconclusive, HCV inh inconclusive
NNC(=O)c1nc(-c2ccccc2)cc(-c2ccccc2)n1	HCMV antiviral -63 (no result: Lassa entry inh, Marburg entry inh)
Cc1cccc(C)c1OCC(=O)Nc1cccc(NC(=O)c2ccco2)c1	Lassa entry inh inconclusive, Marburg entry inh inconclusive, HCV inh 11µM
CCCC(=O)N1c2nc(C(C)C)nn2C2(CCCCC2)[C@@H]2CCCC[C@@H]21	HCMV antiviral -75 (no result: HCV inh, SARS PLpro yeast)
CC(Sc1nnc(-c2ccco2)o1)C(=O)NCCC1=CCCCC1 (stereo not given)	Lassa entry inh inconclusive
Fc1ccc(C(NCCc2ccccc2)c2nnc(-c3ccccc3Cl)o2)cc1 (stereo not given)	Marburg entry inh inconclusive (no result: HCV inh, SARS PLpro yeast)
Cc1ccc(C)c(Cn2c(=O)n(CCCCCC(=O)NCc3ccc4c(c3)OCO4)c(=O)c3sccc32)c1	Lassa entry inh inconclusive (no result: HCV inh, SARS PLpro yeast)
CCCC(=O)Nc1nc2ccc(S(=O)(=O)N3CCCCC3)cc2s1	HCV inh inconclusive (no result: Lassa entry inh, Marburg entry inh)
CNC(=O)CN1C(=O)COc2ccc(S(=O)(=O)N3CCC(C)CC3)cc21	none (no result: HCV inh, SARS PLpro yeast)
C=C1CCC2[C@](C)(CO)[C@H](O)CC[C@@]2(C)[C@@H]1C/C=C1/C(=O)OC[C@H]1O (stereo not given in full)	none (no result: Lassa entry inh, HCMV antiviral, Marburg entry inh, HCV inh, SARS PLpro yeast)
CCOC(=O)N1CCN(c2c(NC3CCN(Cc4ccccc4)CC3)c(=O)c2=O)CC1	HCMV antiviral -64.2 (no result: Lassa entry inh, Marburg entry inh)
Cc1cc(C(=O)COC(=O)c2ccc(O)cc2)c(C)n1CCc1ccc(F)cc1	none
COc1cccc(CNC(=O)Cn2cc3c(n2)-c2c(oc(C(=O)N4CCCC4)c2C)CC3)c1OC	HCMV antiviral inconclusive, FMDV antiviral inconclusive (no result: Marburg entry inh, HCV inh, SARS PLpro yeast)
CCOc1ccc(CCNC(=O)CCSCc2ccc(Cl)cc2)cc1OCC	none (no result: Marburg entry inh, HCV inh, SARS PLpro yeast)
COc1cc(C)cc2oc(=O)c(CC(=O)N3CCN(C(=O)C4COc5ccccc5O4)CC3)c(C)c12 (stereo not given)	HCV inh 10µM (no result: Lassa entry inh, Marburg entry inh)
CSc1ccccc1OCc1cc(C(=O)N2CCc3c(Cl)cccc3C2)no1	HCMV antiviral inconclusive, Marburg entry inh inconclusive, HCV inh 13µM
CC1=C(C(=O)OCc2ccc3c(c2)OCO3)C(c2ccccc2OCc2ccccc2)NC(=O)N1 (stereo not given)	Marburg entry inh inconclusive, HCV inh 10µM (no result: FMDV antiviral)
CC1=C(C(=O)OCc2ccc3c(c2)OCO3)C(c2ccccc2)NC(=O)N1 (stereo not given)	Lassa entry inh inconclusive, HCMV antiviral -92, Marburg entry inh inconclusive, HCV inh inconclusive (no result: FMDV antiviral)
Cc1ccccc1OCC(=O)Nc1ccc(OCc2cc(=O)n3ccsc3n2)cc1	none (no result: HCV inh, SARS PLpro yeast)
CC(C)(C)NC(=O)C(c1ccc(O)cc1)N(C(=O)CCC(=O)Nc1nccs1)c1cccc(F)c1 (stereo not given)	Marburg entry inh 2.3µM
Cc1cc(C)n(/C(=C\N(C)C)C(=O)c2ccc(Cl)cc2)n1	HCMV antiviral -61
O=C(Nc1nnc(-c2ccco2)o1)c1ccc([N+](=O)[O-])s1	Lassa entry inh inconclusive, Marburg entry inh inconclusive, HCV inh 8.9µM
CCOC(=O)c1cnc2ccc(C)cc2c1Nc1ccc(N2CCOCC2)cc1	Lassa entry inh inconclusive, Marburg entry inh inconclusive, HCV inh inconclusive
O=C(Nc1ccccc1)N1CCN(c2nc(-c3ccccc3)ns2)CC1	HCMV antiviral inconclusive, HCV inh 1.8µM, FMDV antiviral inconclusive
Cc1ccc(-n2ncc3c(N4CCC(Cc5ccccc5)CC4)ncnc32)cc1	HCMV antiviral inconclusive (no result: Marburg entry inh, HCV inh, SARS PLpro yeast)
COC1=C[C@H](C(=O)N[C@H]2CCCC[C@H]2NC(C)=O)[C@@]2(C)Cc3ccccc3[C@@H]2CC1=O	none (no result: Lassa entry inh, HCMV antiviral, HCV inh, SARS PLpro yeast, FMDV antiviral)
COc1cccc(CNC(=O)Cn2nc3c(cc2=O)CCCC3)c1OC	HCMV antiviral inconclusive (no result: Marburg entry inh, HCV inh, SARS PLpro yeast)
CCOC(=O)CNC(=O)c1cc2c(=O)n3cccc(C)c3nc2n1C	none (no result: Marburg entry inh, HCV inh, SARS PLpro yeast)
O=S(=O)(Nc1ccc2c3c(cccc13)CC2)c1ccc(F)cc1	HCMV antiviral -61.1, Marburg entry inh inconclusive
Fc1ccc(CN2CCN3CCCC3C2C2CCCCC2)cc1F (stereo not given)	Lassa entry inh 13µM, Marburg entry inh inconclusive, FMDV antiviral inconclusive
Cc1[nH]c2ccccc2c1C(=O)CSc1ccccc1	Marburg entry inh inconclusive
CCOC(=O)c1sc2nc(C)nc(SCC(=O)N(CC)C3CCS(=O)(=O)C3)c2c1C (stereo not given)	HCMV antiviral -73, FMDV antiviral inconclusive (no result: Lassa entry inh, Marburg entry inh)
COc1cccc(-c2c(-c3cc(OC)cc(OC)c3)n(C)c3ccc(-c4ccc(OC)nc4)cc23)c1	none (no result: Lassa entry inh)
